These results are taken from the supplement of paper PMC6555819.

The test system of the assay is RARb:RXRa (NR concentration 270 nM, RXRa partner concentration 90 nM). Description: PBM binding z-score (relative to random genomic background probes); higher = stronger binding; sequences stand for … in GC…GCGATTGACAGCGTAGAATGAAGG
The method in brief:
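Ligand-free nuclear receptor dimers were bound for 1 h to custom Agilent 4×180K protein-binding microarrays. Detection used antibodies against each partner (one per run). Binding z-scores rest on regression-normalized fluorescence, with random background probes as the reference.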
The sequence CCTAGTGGGTCAGGAGGTCACACACCGGATATGA displayed a PBM binding z-score of 4.42. With CCTACTGGGCAAAAAAGGTCATTGATGCCGATAA the figure was 3.81; with TCTAGTTCGTCACGGAGGTCACACACGACGGGTA, 3.83; with CCTAGTTGGTCAAGGTCACGCACGCTATAGGTAC, 4.31.

In the case of ATATGTAGGTTAGCGGGGGTCATTCAGACTAGGC, the PBM binding z-score came to 3.55. With CCTAGATGGTCAGGAGGTCACACACCGGATATGA the figure was 3.54; with CCTAGTTGGTCAGGAAGTCACACACCGGATATGA, 0.892.

CGTCAAAGTTAAAGGTAACGTAACAGAAAGCAGC displayed a PBM binding z-score of 1.02.

Take CCTACTGGGCCATTCAGAGGTCACTGATCATATG: the PBM binding z-score amounted to 3.37.

In the case of TAGCCTCGGTCATTCAGGGGCCAGTATAGAAAGC, the PBM binding z-score worked out at 2.68. With CAAACTAGGCCAAGGTCAAAGTCGGTTTGTGCCA the figure was 4.07. With ATCGAAAGGTCGAGTTGAGTATAGAGAAAGGGAA the figure was 3.88; with CGTCAAAGTTCAAGGTAAAGTAACAGAAAGCAGC, 4.95; with CTATGTAGGTGAAGGGGGTCATTCAGTTTGAAAG, 3.52. With TCTAGTTGGTCACGGGGGTCACACACGACGGGTA the figure was 4.07; with CCTTACGGGTCACTTACAGGTTATAGCATTTGGA, 3.65; with CCTACTGGGCCATTCAGAGGTCATCGATCATATG, 3.29.

CAAAATAGGTCAAGAGGTCAAAGTCCGCTTCCCG registered a PBM binding z-score of 5.7. In the case of TAGCCTAGGTCATGCGGGTCAGTATAGTGTCGGC it was 4.05; in that of GCTTACGGGTCAAAGGTTAAAGCATGAATAGAAT, 4.94. ATCGAAAGGTCGACGAGGTGAGAATACACCGTTT returned a PBM binding z-score of 4.1.

CGTCCAAGGGCAATGCTAGGTCAGTGAAAGCATT gave a PBM binding z-score of 3.1. In the case of GCTTACGGGTCAAAAGTTATAGCATGAATAGAAT it was 3.16; in that of CCTACTGGGCCACGAAAGGTGATTGATTCAGTGA, 0.929. In the case of CTATGTAGGTTAAGGGGGTCATTGAGTTTGAAAG it was 3.78; in that of ATCGAAAGGTCGTGAGGTGAGTTTACAGAAAGGC, 4.08; in that of TCTACTTGGTCACGGAGGTCACACACGACGGGTA, 3.89. With TCGAGTAGGTTACGGGGGCGTTCAGGGATGAAGA, the PBM binding z-score stood at 2.23. With TATACAGGATCAAAGGCCAGAGTACGAATGTCGA the figure was 0.997; with CCTAGTTGGTCAAGGTCCCACACGCTATAGGTAC, 1.29; with CCCAGTAGGTTACGAGGGGGCATTCAGTGCGAAT, 2.2. Sequence AGAATGGGGTTATTAAGATCAGGGAATTGCGGTC yielded a PBM binding z-score of 1.77.

In turn, ATCGAAAGGTCGTGAAGTGAGTATACAGAAAGGC had a PBM binding z-score of 3.73. In the case of GCTGCTAGGTCAGGTTGGTCAGCTAACGGGTACG it was 3.33; in that of CCTTACGGGTCACTGACAGCTTATAGCATTTGGA, 3.84. AGAATGAGGTTAGCAAAGATCAGGGAAACGCTTG showed a PBM binding z-score of 1.46.

CCTAGTTGGTCAGGGGGTCACACACCGGATATGA: the PBM binding z-score was 3.74. In the case of AGTCGGAGGACAAAGGTCAGAGCTACGCCAGTGA it was 4.31.
